The first test deals with SLC25A3. Put plainly: pooled miR-30 sensor sort-seq; sequence = guide strand. The note with it: shRNA.
The sequence TATGGTATCTGTCTCATCCAGA returned a sensor-assay potency score (higher = more potent) of 0.075.

In the case of TTGCACAAAAGACTCCAGCTAT, the sensor-assay potency score (higher = more potent) is 0.0495.

For TTCACAACTGTACTCTTCCACG, the sensor-assay potency score (higher = more potent) was -0.783.

TTGAGGACCAGAGAAGCACTGC yielded a sensor-assay potency score (higher = more potent) of 0.0253.

In the next test the target is SLC25A41. Described as above. The following applies: shRNA.
On to ATACTCAGGAGCAATCTTGAGC, for which the sensor-assay potency score (higher = more potent) is -0.858.

On to TCCTGTGTCCAGTACCTGCTGT, for which the sensor-assay potency score (higher = more potent) was -0.625.

TGCATGTACACCTTGGCTCTGT: the sensor-assay potency score (higher = more potent) is -0.291.

TAGACCTGCATGTACACCTTGG came in with a sensor-assay potency score (higher = more potent) of -0.353.

For TAGAGCAAGTGTTCTGAGGTTC, the sensor-assay potency score (higher = more potent) is 0.286.

TCTCGCTGCAAGATCTGCCTGG displayed a sensor-assay potency score (higher = more potent) of -0.421.

TTCAAGGTTGTTGTCATGCATG came in with a sensor-assay potency score (higher = more potent) of -1.11.

TTGCACTGCTCGAATACGGAGA showed a sensor-assay potency score (higher = more potent) of -0.376.

With TTGGTGAAGTTCGTCTTGGAGG, the sensor-assay potency score (higher = more potent) was -1.22.

For TACACCACATAGCTGATGCCAC, the sensor-assay potency score (higher = more potent) is -0.548.

In turn, TAGACAGCCAGGTCGGTGCAGG had a sensor-assay potency score (higher = more potent) of -0.911.

The sequence TATTCCACAGAAGTAATTCTTG displayed a sensor-assay potency score (higher = more potent) of -0.218.

The next test addresses SLC25A5. The description is as above. The following applies: shRNA.
Regarding TTGCTTCCCATTTTCAACCAGT, the sensor-assay potency score (higher = more potent) is -0.278.

As for TTCATCATACAAGACAAGCACA, the sensor-assay potency score (higher = more potent) is -1.02.

With TTGCTTATCTGCAGTGATCTGC, the sensor-assay potency score (higher = more potent) is -0.049.

As for TTGCAGTGTCATAGATACCGAA, the sensor-assay potency score (higher = more potent) was -0.793.

As to TCTGCAGTGATCTGCTTGCTGG, the sensor-assay potency score (higher = more potent) was -0.995.

In turn, TCTCTTGTCCACACCACCCAGG came in with a sensor-assay potency score (higher = more potent) of -0.852.

In turn, TATAATGCCTTTGTATTGCTTA gave a sensor-assay potency score (higher = more potent) of 0.347.

On to TGCAGTGTCATAGATACCGAAG, for which the sensor-assay potency score (higher = more potent) is -1.43.

Sequence ATGGATAGGAAGTCAACCCGGC displayed a sensor-assay potency score (higher = more potent) of -0.119.

TCACGAGCAATCTTCCGCCAGC yielded a sensor-assay potency score (higher = more potent) of -0.904.

TTTGTAGATCTTAACCAGGCAG had a sensor-assay potency score (higher = more potent) of -0.343.

As to TTTGTATTGCTTATCTGCAGTG, the sensor-assay potency score (higher = more potent) was -0.375.

TACAAGACAAGCACAAAAGCAC displayed a sensor-assay potency score (higher = more potent) of 0.0644.

TTATCTTTGAAGGCGAAGTTAA displayed a sensor-assay potency score (higher = more potent) of -1.05.

Sequence TGCCTTTGTATTGCTTATCTGC had a sensor-assay potency score (higher = more potent) of -0.404.

In the case of TTCATCACGAGCAATCTTCCGC, the sensor-assay potency score (higher = more potent) is -0.132.

Take TTCTCTTGTCCACACCACCCAG: the sensor-assay potency score (higher = more potent) was -1.25.

Turning to TTGTATTTATCTTTGAAGGCGA, the sensor-assay potency score (higher = more potent) is -0.168.

For TTGTATTGCTTATCTGCAGTGA, the sensor-assay potency score (higher = more potent) is -0.0407.

Sequence TCGGTAGATGATAATACCCTGC gave a sensor-assay potency score (higher = more potent) of -0.461.

TATCTGATGACATTGGCCAGGT returned a sensor-assay potency score (higher = more potent) of 0.271.

With TTATCTGCAGTGATCTGCTTGC, the sensor-assay potency score (higher = more potent) was found to be 0.187.

For the sequence TTGTAGATCTTAACCAGGCAGT, the sensor-assay potency score (higher = more potent) was -0.456.

Turning to AGATTTGTAGATCTTAACCAGG, the sensor-assay potency score (higher = more potent) is -1.69.
Further: reference of the scale not given here.
